A selection: hits, their analogues and other compounds. The true share with any hit is near 3.5%.
FBW7 activator – FBW7 E3 ligase activators, primary screen, biochemical, AlphaScreen, human | AID 1259310, 2017 | normalized activity (activation), % at 26.1 µM | AlphaScreen FBW7–phospho-cyclin E peptide binding, activator screen | 650,000 tested, 0.13% active; in the data active means normalized activity above about 1.9%;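 further: purified mutant Fbw7 with reduced substrate affinity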
MITF inh – MITF inhibitors, primary screen, biochemical, AlphaScreen, human; AlphaScreen MITF homodimerization, bead proximity signal; inhibition, % at 2.6 µM; 650,000 tested, 0.91% active; AID 1259374, 2018; in the data active means inhibition above about 50%;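 further: 0% = vehicle wells with protein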
GPR151 ag – activators of human GPR151, primary screen, cell-based, PathHunter beta-arrestin, luminescence | G-protein coupled receptor 151 (Homo sapiens), Q8TDV0 | PathHunter beta-arrestin GPR151 cells | activation, % at 11.2 µM | 650,000 tested, 1% active; in the data active means activation above about 4.9%;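 further: 0% = median of compound wells and 100% = cells with positive control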
Target sequence (Q8TDV0 whole entry, looked up): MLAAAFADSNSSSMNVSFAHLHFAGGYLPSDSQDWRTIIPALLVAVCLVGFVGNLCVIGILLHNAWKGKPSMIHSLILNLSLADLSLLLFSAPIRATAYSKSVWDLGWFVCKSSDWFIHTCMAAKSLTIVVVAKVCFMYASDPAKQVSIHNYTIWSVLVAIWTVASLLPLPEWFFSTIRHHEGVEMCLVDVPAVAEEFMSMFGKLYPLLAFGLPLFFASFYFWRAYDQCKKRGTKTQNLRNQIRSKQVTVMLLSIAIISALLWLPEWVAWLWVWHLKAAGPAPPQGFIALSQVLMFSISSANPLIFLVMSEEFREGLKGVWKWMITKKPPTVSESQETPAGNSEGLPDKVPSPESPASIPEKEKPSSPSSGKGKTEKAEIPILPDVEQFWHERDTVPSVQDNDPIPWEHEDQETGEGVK
TEAD-YAP inh – TEAD-YAP interaction inhibition, primary screen, TEAD-YAP interaction inhibitor project, luminescence, HEK-TIYL cells. TEAD-Gal4/YAP UAS-luciferase luminescence. inhibition, % at 9.12 µM. 640,000 tested, 1.4% active. AID 1259422, 2018; in the data active means inhibition above about 32%;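 further: 0% = median of test compound wells and 100% = reference inhibitor wells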
* marks the source's active call; other numbers are inactive results.

For CCCOc1ccc2ccccc2c1/C=C1\SC(N)=NC1=O the results were FBW7 activator 0, MITF inh 5, GPR151 ag 0 and TEAD-YAP inh 52*.
For N[C@H]1CC[C@@H](C(=O)Nc2ccc3cnccc3c2)C1 the results were FBW7 activator 0, MITF inh 7, GPR151 ag 0 and TEAD-YAP inh 36*.
Screening O=C(Cc1ccc(N2CCC(NCCCc3cccnc3)CC2)cc1)NCc1ccccc1 returned FBW7 activator 0, MITF inh -10, GPR151 ag 0 and TEAD-YAP inh 2.
For OCCC1CN(Cc2ccco2)CCN1Cc1ccc(F)c(F)c1 (stereo unspecified) the results were FBW7 activator 0, MITF inh -4, GPR151 ag -1 and TEAD-YAP inh -8.
`Cc1ccc(Nc2ncnc3c2c(-c2ccccc2)cn3-c2ccc(F)cc2)cc1` gave FBW7 activator 0, MITF inh -5, GPR151 ag 0 and TEAD-YAP inh -4.
Screening CC(=O)c1c(C)[nH]c(C(=O)OCC(=O)Nc2ccc(Cl)cc2)c1C returned FBW7 activator 0, MITF inh -6, GPR151 ag 2 and TEAD-YAP inh 12.
For Cc1ccc(/C=N/NC(=O)c2cc(-c3ccccc3)sc2N)o1 the results were FBW7 activator 0, MITF inh 3, GPR151 ag 1 and TEAD-YAP inh -5.
`CCOC(=O)/C(C#N)=C/C1=C(N2CCOCC2)C(=C\c2ccccc2)/CC1` gave FBW7 activator -1, MITF inh 51*, GPR151 ag 0 and TEAD-YAP inh -2.
For Cc1ccc(OCC(=O)N/N=C/c2cc([N+](=O)[O-])ccc2F)cc1 the results were FBW7 activator 0, MITF inh 17, GPR151 ag -1 and TEAD-YAP inh 60*.
Screening O=C1N/C(=C\c2ccc(-c3ccccc3)o2)C(=O)N1Cc1ccc(Cl)cc1 returned FBW7 activator 0, MITF inh -8, GPR151 ag 1 and TEAD-YAP inh 7.
For COc1ccc(NC(=S)c2ccccn2)cc1 the results were FBW7 activator 0, MITF inh 2, GPR151 ag -11 and TEAD-YAP inh 60*.
For Cc1ccc(NC(=O)c2cccc3c2-c2ccccc2C3)cc1 the results were FBW7 activator 0, MITF inh 15, GPR151 ag -1 and TEAD-YAP inh 26.
COc1ccc(NC(=O)c2cc([N+](=O)[O-])ccc2NCc2cccnc2)cc1 was read as FBW7 activator 0, MITF inh 4, GPR151 ag 0 and TEAD-YAP inh 15.
`CCOc1ccc(C=Nc2ccc(C(=O)O)cc2)c(O)c1` gave FBW7 activator 0, MITF inh 14, GPR151 ag -1 and TEAD-YAP inh -13.
Cc1ccc(OCCCCCNCCO)cc1 was read as FBW7 activator 0, MITF inh -28, GPR151 ag -1 and TEAD-YAP inh 1.
`Cc1nn(C)c(C)c1-c1nc(NCCO)c2ncn(-c3ccsc3)c2n1` gave FBW7 activator 0, MITF inh 8, GPR151 ag 0 and TEAD-YAP inh 43*.
`Clc1ccccc1CSc1nn2cnnc2s1` gave FBW7 activator 0, MITF inh -4, GPR151 ag 0 and TEAD-YAP inh 55*.
For CC(C)(C)C1CCc2c(sc(NC(=O)c3cccc(Cl)c3)c2C(=O)O)C1 (stereo unspecified) the results were FBW7 activator 0, MITF inh 9, GPR151 ag -2 and TEAD-YAP inh 53*.
`CC1=C(C#N)C(c2cc([N+](=O)[O-])ccc2OC(F)F)C(C#N)=C(C)N1` gave FBW7 activator 1, MITF inh 19, GPR151 ag 0 and TEAD-YAP inh 42*.
O=C(Nc1ncc(Cc2ccccc2Cl)s1)c1cccc2ccccc12 was read as FBW7 activator 0, MITF inh -15, GPR151 ag -1 and TEAD-YAP inh 35*.
`CC(=O)c1cccc(Nc2c3c(nc4ccccc24)CCC3)c1` gave FBW7 activator 0, MITF inh -4, GPR151 ag 0 and TEAD-YAP inh 56*.
`COC(=O)C1=CN(Cc2ccc(Cl)cc2)C=C(C(=O)OC)C1c1ccc(OC)c(OCc2ccccc2)c1` gave FBW7 activator 0, MITF inh -13, GPR151 ag -2 and TEAD-YAP inh 55*.
`Fc1ccc(Nc2ccn3ncc(-c4ccsc4)c3n2)cc1Cl` gave FBW7 activator 2.0*, MITF inh -3, GPR151 ag 1 and TEAD-YAP inh 5.
Screening Cc1nc(C)n(-c2ccc(Nc3cc4cc(-c5cn[nH]c5)ccc4cn3)cc2)n1 returned FBW7 activator 0, MITF inh 11, GPR151 ag 0 and TEAD-YAP inh 85*.
CC1=CC2=NC(=O)/C(=C\c3ccc([N+](=O)[O-])o3)C(=N)N2O1 was read as FBW7 activator 0, MITF inh 65*, GPR151 ag 1 and TEAD-YAP inh 4.
Screening COc1ccc(S(=O)(=O)Oc2cccc(C=C3C(=O)NC(=S)NC3=O)c2)cc1 returned FBW7 activator 1, MITF inh 5, GPR151 ag -1 and TEAD-YAP inh 6.
Fc1cccc2c1NC(c1ccc(Br)cc1)C1CC=CC21 (stereo unspecified) was read as FBW7 activator 0, MITF inh 1, GPR151 ag 0 and TEAD-YAP inh 19.
CCCOc1c(Br)cc(C2NC(=O)NC(C)=C2C(=O)OC)cc1OCC (stereo unspecified) was read as FBW7 activator 0, MITF inh -1, GPR151 ag 0 and TEAD-YAP inh -6.
`N#Cc1cc2c(nc1SC1CC(=O)N(c3ccccc3)C1=O)CCCCC2` (stereo unspecified) gave FBW7 activator 0, MITF inh 0, GPR151 ag -1 and TEAD-YAP inh -19.
Screening c1ccc2[nH]c(-c3cc(-c4cc(-c5nc6ccccc6[nH]5)c5ccccc5n4)nc4ccccc34)nc2c1 returned FBW7 activator 0, MITF inh 11, GPR151 ag -10 and TEAD-YAP inh 82*.
For Cc1ccc(-c2nc(-c3ccccn3)no2)c(Cl)c1 the results were FBW7 activator 0, MITF inh 7, GPR151 ag -11 and TEAD-YAP inh 98*.
For CCOc1ccc2nc(NN)sc2c1 the results were FBW7 activator 0, MITF inh 10, GPR151 ag -3 and TEAD-YAP inh 0.
`Cc1ccsc1-c1nc(CSCC(=O)N2CCCC2)c(C)o1` gave FBW7 activator 0, MITF inh -3, GPR151 ag 0 and TEAD-YAP inh 46*.
For Cc1cc(C(=O)Nc2c(C)nn(Cc3ccccc3Cl)c2C)on1 the results were FBW7 activator 0, MITF inh 4, GPR151 ag 0 and TEAD-YAP inh 1.
Screening CC(C)c1ccc(NC(=O)CSc2nc3[nH]ncc3c(=O)n2-c2ccc(Cl)cc2)cc1 returned FBW7 activator 0, MITF inh 5, GPR151 ag 0 and TEAD-YAP inh 21.

Assay outcomes deposited in PubChem by The Scripps Research Institute Molecular Screening Center.
